We go through 11 compounds from PubChem BioAssay.

Each structure is given as a SMILES string. Activity calls are given as the source filed them.

Assay [1] in a line: anti-His antibody binders, primary screen, artefact control for SMM control protein annotation, biochemical, small-molecule microarray, 635 nm fluorescence (AID 1128).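 Also: score merges feature fluorescence with signal-to-noise for each printed compound spot.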 The settings on record: anti-His Alexa647 antibody binding, higher = more signal.
In assay [2] the test system is Human papillomavirus type 1a E7 protein (residues 1-88). In words: HPV1a E7 small-molecule binders, primary screen, biochemical, small-molecule microarray, residues 1-88, 635 nm (AID 1129). The settings on record: small-molecule microarray binding, fluorescence 635 nm; higher = more signal.
In assay [3] the target is Focal adhesion kinase 1 (Homo sapiens) (UniProt Q05397). In words: small-molecule microarray binders of FAK, primary screen, biochemical, 635/667 nm fluorescence, BSA, DTT (AID 1130).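 Also: composite of spot emission at 667 nm and signal to noise over triplicate slides.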 The settings on record: PTK2 binding, 635 nm fluorescence, higher = more signal.
Focal adhesion kinase 1 (Homo sapiens), sequence (Q05397 whole entry, looked up): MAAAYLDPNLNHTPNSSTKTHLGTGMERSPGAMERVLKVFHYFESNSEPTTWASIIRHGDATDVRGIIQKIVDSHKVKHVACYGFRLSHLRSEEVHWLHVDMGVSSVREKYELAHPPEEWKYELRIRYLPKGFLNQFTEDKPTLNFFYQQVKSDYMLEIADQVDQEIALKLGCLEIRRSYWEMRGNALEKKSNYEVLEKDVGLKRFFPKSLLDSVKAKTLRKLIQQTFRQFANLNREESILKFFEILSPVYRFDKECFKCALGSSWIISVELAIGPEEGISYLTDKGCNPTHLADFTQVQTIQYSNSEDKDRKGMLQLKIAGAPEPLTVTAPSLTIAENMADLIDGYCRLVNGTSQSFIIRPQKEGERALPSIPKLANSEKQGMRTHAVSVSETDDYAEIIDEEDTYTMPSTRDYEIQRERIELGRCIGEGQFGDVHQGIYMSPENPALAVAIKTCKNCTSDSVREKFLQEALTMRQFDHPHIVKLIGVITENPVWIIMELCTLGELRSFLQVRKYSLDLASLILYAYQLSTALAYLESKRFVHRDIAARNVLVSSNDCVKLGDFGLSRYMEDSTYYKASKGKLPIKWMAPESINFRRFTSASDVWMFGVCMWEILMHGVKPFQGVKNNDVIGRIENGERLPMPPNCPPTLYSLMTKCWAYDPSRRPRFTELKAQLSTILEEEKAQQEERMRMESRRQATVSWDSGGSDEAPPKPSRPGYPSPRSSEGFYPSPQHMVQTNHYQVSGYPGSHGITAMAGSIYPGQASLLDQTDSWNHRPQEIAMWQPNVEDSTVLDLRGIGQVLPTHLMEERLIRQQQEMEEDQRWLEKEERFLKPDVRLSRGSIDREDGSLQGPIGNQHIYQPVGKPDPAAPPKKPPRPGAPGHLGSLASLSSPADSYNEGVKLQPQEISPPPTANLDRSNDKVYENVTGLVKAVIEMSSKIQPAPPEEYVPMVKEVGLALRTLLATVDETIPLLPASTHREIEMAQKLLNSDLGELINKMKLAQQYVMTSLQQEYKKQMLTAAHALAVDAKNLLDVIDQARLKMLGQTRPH
Assay [4] has as its system Fibrinogen (Alexa647-labelled). Nature of the assay: fibrinogen binders on compound microarrays, profiling panel, artefact control for SMM control-protein annotation, biochemical, small-molecule microarray, 635/667 nm fluorescence (AID 1131).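 Also: z-score merges 667 nm fluorescence with per-spot signal-to-noise over triplicate slides.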 The settings on record: fibrinogen-A647 binding fluorescence, higher = more signal.
In assay [5] the target is Follistatin (Homo sapiens) (UniProt P19883). Nature of the assay: follistatin binders on small-molecule microarrays, primary screen, biochemical, small-molecule microarray, 635/667 nm fluorescence (AID 1132). The note with it: FST binding, 635 nm fluorescence, higher = more signal.
Follistatin (Homo sapiens), sequence (P19883 whole entry, looked up): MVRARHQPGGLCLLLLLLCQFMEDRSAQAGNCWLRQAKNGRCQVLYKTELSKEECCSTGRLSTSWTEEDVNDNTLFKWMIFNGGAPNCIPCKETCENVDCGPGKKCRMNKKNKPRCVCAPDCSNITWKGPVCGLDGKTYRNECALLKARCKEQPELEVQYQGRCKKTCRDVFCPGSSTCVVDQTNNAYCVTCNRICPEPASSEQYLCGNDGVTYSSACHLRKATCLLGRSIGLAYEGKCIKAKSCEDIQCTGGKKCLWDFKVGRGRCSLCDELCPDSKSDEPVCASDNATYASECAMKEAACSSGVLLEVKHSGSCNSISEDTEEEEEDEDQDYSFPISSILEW
Assay [6] deals with Fibroblast growth factor 2 (Homo sapiens) (UniProt P09038). In words: FGF2 binders on small-molecule microarrays, primary screen, biochemical, small-molecule microarray, 635/667 nm fluorescence (AID 1133). The settings on record: small-molecule microarray binding, FGF2, fluorescence 635/667; higher = more signal.
Fibroblast growth factor 2 (Homo sapiens), sequence (P09038 whole entry, looked up): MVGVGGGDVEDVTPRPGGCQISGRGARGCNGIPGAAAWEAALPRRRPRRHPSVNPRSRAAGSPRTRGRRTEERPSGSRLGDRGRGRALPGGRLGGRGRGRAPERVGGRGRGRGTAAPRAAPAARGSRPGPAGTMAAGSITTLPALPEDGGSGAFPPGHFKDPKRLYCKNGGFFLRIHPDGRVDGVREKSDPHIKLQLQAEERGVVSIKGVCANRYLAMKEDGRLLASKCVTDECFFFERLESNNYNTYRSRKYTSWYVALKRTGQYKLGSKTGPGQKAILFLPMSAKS
The nature of assay [7]: mitochondrial membrane potential change in A549 cells, profiling panel, cell-based, JC-1 fluorescence, basal, 24 h, 100 nL (AID 1138).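 Also: A549 lung adenocarcinoma cells under basal conditions with no added stimulus; test concentration not given here.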 The settings on record: higher = more signal.
A further assay relates to Lefty1. In words: Lefty1 binders on small-molecule microarrays, primary screen, biochemical, small-molecule microarray, 635/667 nm fluorescence (AID 1139). The settings on record: small-molecule microarray binding, fluorescence 635/667; higher = more signal.
The subject of assay [8] is wheat germ agglutinin (Triticum aestivum), Alexa647-labelled. In words: wheat germ agglutinin binders on compound microarrays, profiling panel, artefact control for SMM control-protein annotation, biochemical, small-molecule microarray, 635/667 nm fluorescence (AID 1140).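 Also: score merges 667 nm feature emission with signal to noise over triplicate slides.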 The settings on record: WGA-A647 binding, 635 nm fluorescence, higher = more signal.
The target of assay [9] is Luciferin 4-monooxygenase (Photinus pyralis) (UniProt P08659). In words: firefly luciferase enzyme inhibitors, primary screen, biochemical, luminescence, purified enzyme, 2006 set (AID 1141).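 Also: cell-free assay with purified firefly luciferase at 100 ng per well in PBS; test concentration not given here.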 The settings on record: SteadyGlo luminescence, 30 min, higher = more signal, called active from +8 up or from −8 down.
Luciferin 4-monooxygenase (Photinus pyralis), sequence (P08659 whole entry, looked up): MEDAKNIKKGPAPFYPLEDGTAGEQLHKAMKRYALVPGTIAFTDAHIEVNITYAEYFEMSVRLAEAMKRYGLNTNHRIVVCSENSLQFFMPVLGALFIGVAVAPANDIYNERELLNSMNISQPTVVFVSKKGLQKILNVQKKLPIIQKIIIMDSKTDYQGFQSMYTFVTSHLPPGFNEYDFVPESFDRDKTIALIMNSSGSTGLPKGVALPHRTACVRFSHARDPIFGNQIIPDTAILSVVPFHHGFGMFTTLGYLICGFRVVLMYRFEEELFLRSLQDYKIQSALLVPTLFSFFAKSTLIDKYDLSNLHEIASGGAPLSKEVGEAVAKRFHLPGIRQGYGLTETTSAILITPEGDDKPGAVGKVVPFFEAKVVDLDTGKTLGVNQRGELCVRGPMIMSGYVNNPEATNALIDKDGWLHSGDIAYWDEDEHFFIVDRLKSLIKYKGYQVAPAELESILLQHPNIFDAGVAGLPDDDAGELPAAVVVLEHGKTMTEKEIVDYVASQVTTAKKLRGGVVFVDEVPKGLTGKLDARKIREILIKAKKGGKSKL

With `[N-]=[N+]=NCc1ccccc1[C@@H]1OC(c2ccc(OCCCO)cc2)=N[C@]1(Cc1ccccc1N=[N+]=[N-])C(=O)NCCN1CCOCC1`, the composite z-score in assay [1] was 1.37; in assay [2] it was 1.25; in assay [3] it was 0.535; in [4], 0.983; in assay [5], 1.39; in assay [6], 0.893. Moreover, the composite z-score in the assay on Lefty1 is 0.54; in assay [8], 0.445. Moreover, the figures for the z-score in assay [7] and in [9] were 2.23 and -2.82 (inactive), respectively.

For the compound `COCCCNC(=O)[C@@H]1c2ccccc2C(=O)N(C2Cc3ccccc3C2)[C@H]1c1ccc(CO)cc1`, the composite z-score is 3.04 in assay [1]; 1 in [2]; 0.407 in assay [3]; -0.284 in assay [4]; 1.08 in [5]; 1.35 in assay [6]. Further, the results for the composite z-score (in the assay on Lefty1; in assay [8]) were 0.278 and -0.196, respectively. Further, the z-score in assay [7] was 2.76; in [9], -0.714 (inactive).

For `[N-]=[N+]=Nc1ccccc1C[C@]1(C(=O)O)N=C(c2ccc(OCCCO)cc2)O[C@H]1c1ccccc1`, the composite z-score in assay [1] is 0.133; in assay [2], 0.612; in assay [3], -0.0641; in [4] it was 0.282; in assay [5], 0.968; in [6] it was -0.619. Moreover, the composite z-score in the assay with Lefty1 is -0.605; in assay [8] it was 0.801. Further, the z-score in [7] was 0.12; in [9] it was -3.91 (inactive).

As for `C=C(/C(=C/C[C@H](OC(=O)c1ccncc1)c1ccccc1OCCO)c1cnc2ccccc2c1)C(C)C`, the composite z-score in assay [1] was 1.23; in assay [2], 1.22; in [3], 0.374; in [4], 0.958; in assay [5], 1.39; in [6] it was 1.42. Further, the composite z-score with Lefty1 was 1.39; in assay [8] it was 0.846. For the same compound, the z-score in assay [7] was 0.707; in [9] it was -0.177 (inactive).

On to `CN(C)C(=O)[C@@]1(Cc2ccccc2)COC(c2ccc(OCCCO)cc2)=N1`, for which the composite z-score in [1] was 0.468; in [2] it was 0.672; in [3], 0.292; in [4], 0.414; in assay [5] it was -0.13; in assay [6], -0.0827. The figures for the composite z-score (with Lefty1; in [8]) were -1.51 and 0.298, respectively. The z-score was 1.18 in [7] and -2.68 (inactive) in assay [9].

With `COc1ccc(C(=O)Nc2cccc(CN3C(=O)[C@]4(O[C@H](CCn5cc([C@H](O)c6ccccc6)nn5)[C@@H]([Si](C)(C)c5ccc(OC)cc5)[C@@H]4C)c4ccccc43)c2)cc1`, the composite z-score was found to be 1.07 in assay [1]; 0.514 in assay [2]; 0.31 in assay [3]; 0.242 in assay [4]; 1.19 in assay [5]; 0.348 in assay [6]. The composite z-score in the assay on Lefty1 was determined as 0.752; in [8] it was 0.12. Also, the values for the z-score in assay [7] and in assay [9] were 0.456 and 0.889 (inactive), respectively.

As to `CCOC(=O)C[C@H]1[C@H](OC(=O)c2ccc(C(=O)c3ccccc3)cc2)[C@@H](NC(=O)CC(C)C)c2cc(OCCCO)ccc2N1C(=O)Cc1ccc(OC)cc1`, the composite z-score turned out to be 0.201 in assay [1]; 0.766 in assay [2]; 0.721 in assay [3]; 0.286 in [4]; 0.264 in assay [5]; 0.194 in [6]. Besides, the results for the composite z-score (in the assay on Lefty1; in [8]) were -0.215 and 0.675, respectively. For the same compound, the z-score in [7] was 0.911; in assay [9] it was -0.563 (inactive).

Consider `O=C1O[C@H](c2ccccc2)[C@H](c2ccccc2)N2[C@H]1[C@@H](C(=O)Nc1nc3ccccc3s1)[C@]1(C(=O)Nc3ccc(C#CC4=CCCCC4)cc31)[C@H]2c1ccc(O)cc1`, for which the composite z-score in assay [1] was 0.41; in [2] it was 1.18; in [3], -0.145; in assay [4] it was 0.921; in assay [5], 1.12; in assay [6] it was 0.355. Moreover, the composite z-score in the assay with Lefty1 is 0.844; in assay [8], 0.191. Further, the z-score is -1.83 in [7] and 0.128 (inactive) in assay [9].

Regarding `NCCCCCNC(=O)[C@@H]1C[C@@H]2C(=O)N3CCC[C@H]3C(=O)N2[C@@H]1c1ccc(O)cc1`, the composite z-score in assay [1] is 0.509; in [2] it was 1.18; in assay [3], 0.139; in assay [4], 0.788; in assay [5], 1.17; in assay [6] it was 0.428. Besides, the results for the composite z-score (with Lefty1; in assay [8]) were 1.08 and 0.955, respectively. Also, the z-score in [7] was 0.375; in assay [9] it was -0.444 (inactive).

As to `CC(C)(C)OC(=O)CC[C@]12N=C(c3ccc(OCCCO)cc3)O[C@H]1c1ccccc1N(Cc1ccccc1)C2=O`, the composite z-score in [1] amounted to 1.6; in assay [2], 1.13; in assay [3], 0.56; in assay [4], 0.758; in [5], 1.35; in assay [6] it was 1.4. For the same compound, the composite z-score in the assay with Lefty1 came to 0.457; in assay [8] it was 0.477. The z-score is 3.04 in assay [7] and -2.2 (inactive) in assay [9].

As to `C=CCN1C(=O)[C@]2(O[C@H](CCO)[C@@H]([Si](C)(C)c3ccc(OC)cc3)[C@@H]2C)c2cc(NC(=O)c3ccc(OC)cc3)ccc21`, the composite z-score stood at 1.17 in assay [1]; 0.668 in assay [2]; 0.241 in assay [3]; 0.318 in assay [4]; 1.36 in assay [5]; 1.21 in assay [6]. Further, the composite z-score in the assay on Lefty1 stood at 1.03; in assay [8], 0.286. Also, the z-score in assay [7] is -1; in assay [9] it was -0.772 (inactive).
